Out of some 3,600 compounds screened, about 900 (25%) were called active. The rule behind the calls is not given here. A selection follows. Results with a measured potency or affinity are listed apart.

The target of the assay is Protein Tat (Human immunodeficiency virus type 1 group M subtype B (isolate HXB2)) (UniProt P04608). The assay can be described thus: HIV-1 Tat–TAR interaction blockers – biochemical, fluorescence polarization, FAM-labeled TAR RNA, counter-screen for Vif-APOBEC3G degradation inhibitor project, dose response (AID 1117361). Particulars: Tat-TAR RNA binding; series mostly up to 100 µM. (In general: Fluorescence polarisation rises when a labelled molecule tumbles more slowly, as on binding a larger partner.)
Regarding `Nc1nc2n(n1)C(c1c(F)cccc1Cl)CC(c1ccc(F)cc1)N2` (centres undefined), the compound was called inactive.

Consider `CCOC(=O)Cn1c(=O)c2c(nc3n2CCN3Cc2ccccc2)n(C)c1=O`, for which the result was inactive.

Turning to `O=C(Nc1ccccc1)c1ccc(S(=O)(=O)N(CCO)CCO)cc1`, the outcome was inactive. Regarding `COc1ccccc1NC(=O)C12CC3CC(C1)CC(c1ccc(C)cc1)(C3)C2`, the compound was called inactive. In the case of `COc1ccc(N=c2scc(-c3ccc(OC)cc3)n2CCO)cc1`, the compound was called inactive. On to `COc1cc(OC)cc(C(=O)NNC(=O)c2ccccc2Br)c1`, for which the outcome was inactive.

Regarding `O=C(c1ccccc1Br)N1CCN(c2ccccc2)CC1`, the call was inactive. `CC1=CC(C)(C)n2c(O)c(N=NC(N)=S)c3c(C)c(C)cc1c32`: the outcome was inactive. Turning to `COc1ccccc1Oc1coc2cc(OC(=O)N3CCOCC3)ccc2c1=O`, the call was inactive. Turning to `O=C(O)c1ccc(Sc2nnnn2-c2ccccc2)c([N+](=O)[O-])c1`, the compound was classed as inactive. In the case of `CCCCN(C)C(=O)c1cn(CC)c2ccc(S(=O)(=O)N(C)C)cc2c1=O`, the call was inactive.

`O=C(CCCc1c[nH]c2ccccc12)N1CCOCC1`: the call was inactive.

Take `O=C(O)c1ccc(NS(=O)(=O)c2cccc(C(=O)Nc3ccc([N+](=O)[O-])cc3)c2)cc1`: the call was inactive. With `COc1ccccc1C(=O)Nc1ccc(S(=O)(=O)Nc2cc(C)nc(C)n2)cc1`, the compound was classed as inactive.

`CCn1c(C(=O)N2CCCC(C(=O)NCCc3ccc(C)cc3)C2)cc2sccc21` (centres undefined): the compound was classed as inactive. For the compound `O=C(NC1CCCC1)c1ccc(CNc2c(N3CCOCC3)c(=O)c2=O)cc1`, the compound was called inactive.

Consider `CCCCOCCCNC(=O)c1ccc(OCC)cc1`, for which the compound was called inactive. As for `CCCNC(=O)c1cccc(Cn2nc(C)c(Br)c2C)c1`, the entry is “inactive”. `CC1(C)Oc2ccc(C(=O)NC3CCCC3)cc2N(CC(=O)NC2CCCC2)C1=O`: the result was inactive.

For the compound `CCC(Nc1nc(-c2ccccc2)nc2ccccc12)C(=O)O` (centres undefined), the outcome was inactive.

On to `Clc1ccc(Sc2oc(/C=N/n3cnnc3)cc2Br)cc1`, for which the call was inactive. Take `O=C1C(Cl)=C(Nc2ccc3cn[nH]c3c2)C(=O)c2ccccc21`: the compound was classed as inactive. For `C/C(=N\NC(=O)C(C)Oc1ccc([N+](=O)[O-])cc1)c1ccccn1` (centres undefined), the outcome was inactive.

On to `COC(=O)C1=C(C)N(C)C(C)=C(C(=O)OC)C1c1ccc(F)c(Br)c1`, for which the outcome was inactive.

On to `COc1cc(OC)cc(C(=O)NC2CCN(C(=O)N3c4ccccc4Sc4ccccc43)CC2)c1`, for which the compound was classed as inactive. Turning to `Nc1c(-c2ccccc2Cl)cnn1-c1cccc([N+](=O)[O-])c1`, the outcome was inactive.

For the compound `COC(=O)Nc1sc2c(c1C(=O)NCc1ccco1)CCCC2`, the outcome was inactive. As for `COc1ccc(-c2[nH]c(-c3ccc(C)cc3)nc2SCC(=O)NCc2ccco2)cc1OC`, the compound was classed as inactive. With `O=C1CC(SC(=Nc2ccccc2)Nc2ccccc2)C(=O)N1c1ccc(Cl)cc1` (centres undefined), the compound was classed as inactive. With `O=C(NCc1ccc(F)cc1)C1CCCN(C(=O)Nc2ccccc2)C1` (centres undefined), the compound was called inactive. Turning to `CCOC(=O)CC1COc2ccccc2N1C(=O)c1ccc(C)cc1` (centres undefined), the outcome was inactive. Take `CS(=O)(=O)NCc1nnc(SCc2ccccc2C(F)(F)F)o1`: the result was inactive. As to `CSc1oc(-c2ccccc2)nc1S(=O)(=O)c1ccc(C)cc1`, the call was inactive. With `COc1ccc2c(c1)c1ccc3c(c1n2C)C(=O)C=CC3=O`, the result was inactive. As to `Cc1ccc2c(c1)c1ccc3c(c1n2C)C(=O)C=CC3=O`, the compound was called inactive. In the case of `COc1cc2c(cc1NC(=O)COC(=O)Cn1cnc3ccccc31)oc1ccccc12`, the compound was called inactive.

With `CCOC(=O)C(CC(=O)O)=C(c1ccccc1)c1ccccc1`, the compound was called inactive. Regarding `CCOC(=O)CSc1nnc(-c2cccnc2)n1Cc1ccccc1`, the outcome was inactive. `CCc1cccc(NC(=O)CN(C)S(=O)(=O)c2cccc3nsnc23)c1`: the call was inactive. Turning to `O=C(OCc1c(Cl)cccc1Cl)c1cccnc1Cl`, the call was inactive. As to `Cc1ccc(-c2csc(NC(=O)C3CC=CCC3C(=O)O)c2C(=O)OC(C)C)cc1` (centres undefined), the compound was classed as inactive.

For `O=C(C1CCCO1)N1CCC(c2nc3ccccc3[nH]2)CC1` (centres undefined), the call was inactive. Consider `O=C(C1CCN(S(=O)(=O)N2CCC3(CC2)OCCO3)CC1)N1CCOCC1`, for which the compound was classed as inactive. `O=C(NCC1CC1)c1ccc2c3n(nc2c1)-c1ccccc1CO3`: the result was inactive. Consider `O=C(NNC(=O)c1ccccc1O)c1cc2ccccc2o1`, for which the compound was classed as inactive. For `COc1ccc(C(=O)NCc2cn3cccc(C)c3n2)cc1OC`, the compound was classed as inactive. As to `COc1ccc(Cl)c(NCCC(=O)O)c1`, the call was inactive. To `O=C(NCc1cccnc1)c1cc(S(=O)(=O)N2CCCCC2)ccc1Cl` belongs “inactive”; to `NS(=O)(=O)c1ccc(NC(=O)COC(=O)c2cc(Cl)ccc2[N+](=O)[O-])cc1`, “inactive”.

`CC(=O)Nc1ccc(/C=N/Nc2ccc(C(=O)c3c(C)cc4ccccn34)cc2[N+](=O)[O-])cc1`: the compound was called inactive. With `Clc1ccc(/C(Cc2nc3ccccc3[nH]2)=N\Nc2ccccc2)cc1`, the result was inactive.

For `Cc1c(Cl)cccc1NC(=O)CC(Cc1ccccc1)C(=O)O` (centres undefined), the compound was classed as inactive. As for `COC(=O)c1cc2c(ccn2-c2ccc(F)cc2)n1CC(C)C`, the entry is “inactive”; as for `CC1CCN(c2nc3ccc(C(=O)N4CCN(Cc5ccccc5)CC4)cc3s2)CC1`, “inactive”. To `CCOC(=O)CSc1nnc(CNC(=O)c2cccs2)n1-c1ccccc1` belongs “inactive”; to `O=C(COC(=O)c1ccc(O)cc1O)NNC(=O)c1cccs1`, “inactive”; to `COc1cccc(OC)c1OCCOCCn1cnc2ccccc2c1=O`, “inactive”. As for `COCC(=O)NCc1nc2ccccc2[nH]1`, the outcome was “inactive [at 50 µM]”. Regarding `CCOc1cc(Cl)c(S(=O)(=O)NCc2ccccn2)cc1Cl`, the call was inactive. Take `Clc1ccc(CNc2ccc(CNc3ncn[nH]3)cc2)c(Cl)c1`: the compound was called inactive.

With `COc1cccc(/C=N/NC(N)=S)c1OCc1ccccc1Cl`, the result was inactive. To `CCn1c(CNc2ccc(Cl)cc2)nnc1SCc1ccccc1` belongs “inactive”.

On to `CCCNC(=O)COC(=O)c1ccccc1OCc1ccc(Cl)cc1`, for which the result was inactive. As for `CCOC(=O)CSc1nnc(CNc2ccc(Cl)cc2)n1-c1ccccc1`, the entry is “inactive”; as for `CCc1ccc(N2C(=O)Cc3c2nc(N)c(C#N)c3N)cc1`, “inactive”; as for `CCOC(=O)Cn1nc(-c2ccccc2)c2cnc3ccc(C)cc3c21`, “inactive”. As to `O=C1CC(c2c(F)cccc2Cl)C2=C(COC2=O)N1` (centres undefined), the call was inactive. For `COc1cccc(CC(=O)N2CCCC(CO)(Cc3ccc(F)cc3F)C2)c1` (centres undefined), the compound was classed as inactive.

Regarding `Cc1ccc(C(=O)COC(=O)CNC(=O)C(c2ccccc2)c2ccccc2)cc1[N+](=O)[O-]`, the outcome was inactive. For `O=c1c2c(-c3ccco3)csc2nc(SCc2cn3cccnc3n2)n1-c1ccccc1`, the call was inactive.

`C=CCn1c(SCC(=O)c2c(N)n(C)c(=O)n(C)c2=O)nnc1-c1ccccc1F`: the outcome was inactive. In the case of `N#CCOC(=O)c1sccc1-n1cccc1`, the result was inactive. As to `O=C(CSc1nnc(-c2ccc(F)cc2)o1)Nc1ccc(S(=O)(=O)N2CCCC2)cc1`, the outcome was inactive. As for `Cc1nnc(NC(=O)c2ccc(C)c(S(=O)(=O)N3CCOCC3)c2)s1`, the entry is “inactive”; as for `Cc1ccc(C(=O)Nc2cccc(C(=O)O)c2)cc1S(=O)(=O)N1CCOCC1`, “inactive”; as for `N#CC(=C1SC=CS1)c1nc(-c2ccccc2)cs1`, “inactive”. Turning to `CCOC(=O)C1CCN(c2ncnc3cc(OC)c(OC)cc23)CC1`, the result was inactive. For the compound `CCOC(=O)C1CCN(Cc2cnc(Oc3ccc(OC)cc3)s2)CC1`, the compound was called inactive.

In the case of `CCOC(=O)CSc1nnc(-c2ccco2)n1C`, the compound was classed as inactive. As for `CSc1ncccc1C(=O)OCC(=O)N1CCOCC1`, the entry is “inactive”; as for `CCN(CC)c1ccc(N=Cc2ccc(N(CC)CC)cc2O)cc1`, “inactive”.

`CCOC(=O)C1C(=O)CC(C)(O)C(C(=O)OCC)C1c1cc(Br)ccc1OC` (centres undefined): the outcome was inactive. On to `COc1cccc(-c2nn3c(-c4ccccn4)nnc3s2)c1`, for which the compound was called inactive. As for `O=C(CSc1nnc(-c2cccnc2)n1Cc1ccco1)c1ccc(Br)cc1`, the entry is “inactive”; as for `N#Cc1ccc(CSc2nnc(Cc3cccs3)n2Cc2ccco2)cc1`, “inactive”. As to `O=C(CCCCn1c(=O)[nH]c2ccsc2c1=O)NCc1cccnc1`, the compound was called inactive. Take `COC(=O)c1cc(=O)nc2sc(-c3ccc(F)cc3)nn12`: the outcome was inactive. As for `COc1c(OC(C)=O)ccc(/C=C/c2ccc3ccccc3n2)c1[N+](=O)[O-]`, the entry is “inactive”; as for `COC1=C(OC)C(=O)C(Sc2ccc3ccccc3c2)=CC1=O`, “inactive”; as for `CCNC(=O)NC(=O)COC(=O)CNC(=O)COc1ccccc1`, “inactive”. As for `CCOC(=O)CNc1nc(-c2ccncc2)nc2ccccc12`, the entry is “inactive”. As for `Cc1ccc(NC(=O)C(=O)c2c(-c3ccccc3)cc3ccccn23)cc1S(=O)(=O)N1CCOCC1`, the entry is “inactive”; as for `O=C(C1CC(c2ccccc2O)=NO1)N1CCCCC1` (centres undefined), “inactive”; as for `Cc1ccc(NC2=NCCCCC2)cc1C`, “inactive”. As to `Oc1ccc(/C=N/N2CCCCC2)c(O)c1`, the compound was classed as inactive. Turning to `Cc1ccc(C(C[N+](=O)[O-])Sc2ccc(N)cc2)cc1` (centres undefined), the call was inactive. Turning to `CCCCc1ccc(NC(=O)CC(C)(C)C)cc1`, the call was inactive.

Regarding `COC(=O)c1sccc1NC(=O)CC1C(=O)NCCN1C(=O)Nc1ccccc1` (centres undefined), the compound was classed as inactive. As for `COc1ccc(C2SCC(C(=O)NCc3ccc(F)cc3)N2C(C)=O)cc1` (centres undefined), the entry is “inactive”; as for `O=C(Nc1ccc(F)c(Cl)c1)c1cccnc1`, “inactive”; as for `Cc1ccc(S(=O)(=O)C2(C(=O)Nc3cccc(F)c3)CC2)cc1`, “inactive”. As to `O=C(NNC(=O)c1cccnc1)Nc1ccc([N+](=O)[O-])cc1`, the call was inactive. Turning to `CC(C)Cc1cc(C(=O)Nc2cccc(O)c2)no1`, the compound was called inactive. For the compound `CN1CCN(C(CNC(=O)c2ccc(Br)o2)c2ccc(F)cc2)CC1` (centres undefined), the call was inactive. For the compound `CCOc1ccc(C2c3c(oc4ccccc4c3=O)C(=O)N2CCCN2CCOCC2)cc1` (centres undefined), the compound was called inactive. On to `COc1ccc(C(C(C(=O)c2cccs2)N2CCOCC2)N2CCOCC2)cc1OC` (centres undefined), for which the result was inactive. As for `CN(C(=O)c1ccc(OC2CCN(S(=O)(=O)N(C)C)CC2)cc1)C1CCCCC1`, the outcome was inactive.

With `Cc1cccc2nc(C(=O)Nc3cccc(C(=O)NC4CC4)c3)cn12`, the call was inactive. As for `COc1ccc(N2CCN(CCNC(=O)Nc3ccc(Cl)cc3)CC2)cc1`, the entry is “inactive”. On to `COc1ccc(NC(=O)Cc2ccc(Cl)cc2)cc1NC(=O)c1ccco1`, for which the outcome was inactive.

Regarding `O=C(Nc1ccccc1)NC1CCN(CCCN2C(=O)c3ccccc3C2=O)CC1`, the compound was called inactive. Take `CC(=O)c1cccc(NC(=O)NCCS(C)=O)c1` (centres undefined): the result was inactive. `Cc1ccc(NC(=O)Nc2ccc3c(c2)nc(C)n3C)cc1`: the call was inactive. On to `Cc1cc2nc(C)n(CCCNC(=O)Nc3ccc(F)cc3)c2cc1C`, for which the call was inactive.

The record behind these values is PubChem BioAssay AID1117361 (Southern Research Institute, 2015).
